Counter-ions that a name gives are not always drawn. ± gives the standard deviation of the averaged measurements.
tested on: E. coli TESEC Alr+ wild-type control; assay: growth (OD600 after 10 h); higher = more growth (less inhibition); settings: compound 0.1 mM; raw OD600 reference: median of DMSO wells 0.49, cell-free background 0.052
Protocol: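 TESEC Mtb Alr E. coli (ΔaraC ΔtolC ΔentC Δalr ΔdadX, arabinose-inducible Mtb Alr) or the Alr+ wild-type control strain, grown in defined M9-fructose medium without D-alanine in 96-well plates with Prestwick library compounds at 0.1 mM and 1% DMSO. Low Alr induction is 0.1 µM arabinose and high induction is 10 mM arabinose.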

Going from `Nc1nc(/C(=C/CC(=O)O)C(=O)N[C@@H]2C(=O)N3C(C(=O)O)=CCS[C@H]23)cs1` [Ceftibuten] to `Cc1nnc(SCC2=C(C(=O)O)N3C(=O)[C@@H](NC(=O)Cn4cnnn4)[C@H]3SC2)s1` [Cefazolin sodium salt], the growth rises from 0.252 ± 0.016 to 0.562 ± 0.098.

First: C=CCc1ccccc1OCC(O)CNC(C)C (stereo not given) [Alprenolol hydrochloride]
Second: CC(C)n1c(/C=C/C(O)CC(O)CC(=O)O)c(-c2ccc(F)cc2)c2ccccc21 (stereo not given) [Fluvastatin sodium salt]
The growth of the first is higher: 0.446 ± 0.015 for the first, 0.401 ± 0.012 for the second.

`Cc1onc(-c2c(F)cccc2Cl)c1C(=O)N[C@@H]1C(=O)N2[C@@H]1SC(C)(C)[C@@H]2C(=O)O` [Flucloxacillin sodium] and `Cc1onc(-c2ccccc2Cl)c1C(=O)N[C@@H]1C(=O)N2[C@@H]1SC(C)(C)[C@@H]2C(=O)O` [Cloxacillin sodium salt] are within error of each other in growth: 0.496 ± 0.053 for the first, 0.514 ± 0.11 for the second.

Going from `Cc1cccc(C)c1OCC(C)N` (stereo not given) [Mexiletine hydrochloride] to `COC(=O)C1=C(C)NC(C)=C(C(=O)OCC(C)C)C1c1ccccc1[N+](=O)[O-]` (stereo not given) [Nisoldipine], the growth rises from 0.399 ± 0.005 to 0.433 ± 0.007.

Going from `CC[C@H]1OC(=O)[C@H](C)[C@@H](O[C@H]2C[C@@](C)(OC)[C@@H](O)[C@H](C)O2)[C@H](C)[C@@H](O[C@@H]2O[C@H](C)C[C@H](N(C)C)[C@H]2O)[C@](C)(O)C[C@@H](C)CN(C)[C@H](C)[C@@H](O)[C@]1(C)O` [Azithromycin] to `CC1(C)O[C@@H]2C[C@H]3[C@@H]4C[C@H](F)C5=CC(=O)CC[C@]5(C)[C@H]4[C@@H](O)C[C@]3(C)[C@]2(C(=O)CO)O1` [Flurandrenolide], the growth rises from 0.0526 ± 0.00017 to 0.417 ± 0.041.

Compared with `CCn1cc(C(=O)O)c(=O)c2cc(F)c(N3CCNCC3)nc21` [Enoxacin], `CCOC(=O)C1=C[C@]2(CC)CCCN3CCc4c(n1c1ccccc41)[C@@H]32` [Vinpocetine] is higher in growth: 0.05513 ± 0.00042 for the first, 0.557 ± 0.044 for the second.

First: CN1C(=O)OC(C)(C)C1=O [Trimethadione]
Second: Cc1cn([C@H]2C[C@H](N=[N+]=[N-])[C@@H](CO)O2)c(=O)[nH]c1=O [Zidovudine, AZT]
The growth of the first is higher: 0.553 ± 0.073 for the first, 0.199 ± 0.0087 for the second.

Compared with `CC[N+](CC)(CC)CCOc1cccc(OCC[N+](CC)(CC)CC)c1OCC[N+](CC)(CC)CC` [Gallamine triethiodide], `Cc1cc(C(C)(C)CC(C)(C)C)ccc1OCCOCC[N+](C)(C)Cc1ccccc1` [Methyl benzethonium chloride] is lower in growth: 0.475 ± 0.062 for the first, 0.0474 ± 0.00066 for the second.

Compared with `Cc1ccc(C(=O)c2cc(O)c(O)c([N+](=O)[O-])c2)cc1` [Tolcapone], `Cc1ccnc(NS(=O)(=O)c2ccc(N)cc2)n1` [Sulfamerazine] is higher in growth: 0.065 ± 0.0022 for the first, 0.515 ± 0.075 for the second.

`C[N+]1(C)CCC(OC(=O)C(O)(c2ccccc2)C2CCCC2)C1` (stereo not given) [Glycopyrrolate] and `CC(C)(C(=O)O)c1ccc(C(O)CCCN2CCC(C(O)(c3ccccc3)c3ccccc3)CC2)cc1` (stereo not given) [Fexofenadine HCl] are within error of each other in growth: 0.575 ± 0.12 for the first, 0.567 ± 0.054 for the second.

First: CC(=O)Nc1c(I)c(NC(C)=O)c(I)c(C(=O)O)c1I [Diatrizoic acid dihydrate]
Second: CC(C)c1nc(CN(C)C(=O)N[C@H](C(=O)N[C@@H](Cc2ccccc2)C[C@H](O)[C@H](Cc2ccccc2)NC(=O)OCc2cncs2)C(C)C)cs1 [Ritonavir]
The growth of the first is higher: 0.537 ± 0.08 for the first, 0.362 ± 0.01 for the second.

`CN1CCC(=C2c3ccccc3C=Cc3ccccc32)CC1` [Cyproheptadine hydrochloride] and `CN(C)CCOC(c1ccccc1)c1ccccc1` [Diphenhydramine hydrochloride] are within error of each other in growth: 0.452 ± 0.11 for the first, 0.495 ± 0.051 for the second.

Compared with `CN(C/C=C/C#CC(C)(C)C)Cc1cccc2ccccc12` [Terbinafine], `COc1ccc2c(c1)N(C[C@H](C)CN(C)C)c1ccccc1S2` [Methotrimeprazine maleat salt] is higher in growth: 0.358 ± 0.013 for the first, 0.477 ± 0.023 for the second.

First: O=C1NCCN1c1ncc([N+](=O)[O-])s1 [Niridazole]
Second: CN(CCOc1ccc(CC2SC(=O)NC2=O)cc1)c1ccccn1 (stereo not given) [Rosiglitazone Hydrochloride]
The growth of the first is lower: 0.0563 ± 0.002 for the first, 0.327 ± 0.0092 for the second.

`OCCN1C[C@H](O)[C@@H](O)[C@H](O)[C@H]1CO` [Miglitol] and `C[C@H](CCC(=O)O)[C@H]1CC[C@H]2[C@@H]3[C@H](O)C[C@@H]4C[C@H](O)CC[C@]4(C)[C@H]3CC[C@]12C` [Chenodiol] are within error of each other in growth: 0.583 ± 0.098 for the first, 0.439 ± 0.059 for the second.

Compared with `NCCC[C@H](N)CC(=O)N[C@H]1CNC(=O)[C@H]([C@H]2C[C@H](O)NC(N)=N2)NC(=O)/C(=C/NC(N)=O)NC(=O)[C@H](CO)NC(=O)[C@H](CO)NC1=O` [Viomycin sulfate], `OCc1cc(C(O)CNCCCCCCOCCCCc2ccccc2)ccc1O` (stereo not given) [Salmeterol] is higher in growth: 0.193 ± 0.13 for the first, 0.399 ± 0.032 for the second.

`CC(C)(S)C(N)C(=O)O` (racemic) [D,L-Penicillamine] and `CC(C)(Oc1ccc(C2CC2(Cl)Cl)cc1)C(=O)O` (stereo not given) [Ciprofibrate] are within error of each other in growth: 0.437 ± 0.0091 for the first, 0.515 ± 0.079 for the second.

`COc1ccnc(C[S+]([O-])c2nc3cc(OC(F)F)ccc3[nH]2)c1OC` (stereo not given) [Pantoprazole sodium] and `CN(C)CCC(c1ccc(Cl)cc1)c1ccccn1` (stereo not given) [Chlorpheniramine maleate] are within error of each other in growth: 0.451 ± 0.013 for the first, 0.466 ± 0.037 for the second.

`O=C(NCC1CCCCN1)c1cc(OCC(F)(F)F)ccc1OCC(F)(F)F` (stereo not given) [Flecainide acetate] and `O=C(O)Cc1ccc(-c2ccccc2)cc1` [Felbinac] are within error of each other in growth: 0.495 ± 0.081 for the first, 0.575 ± 0.04 for the second.

`N#CC(c1ccc(Cl)cc1)c1c(Cl)cc(-n2ncc(=O)[nH]c2=O)cc1Cl` (stereo not given) [Diclazuril] and `Oc1c(Cl)cc(Cl)c(Cl)c1Cc1c(O)c(Cl)cc(Cl)c1Cl` [Hexachlorophene] are within error of each other in growth: 0.156 ± 0.17 for the first, 0.05693 ± 0.00042 for the second.

Source: the supplement of paper PMC9262897, “Low-cost anti-mycobacterial drug discovery using engineered E. coli” (Nature Communications, 2022)
